Source: publication PMC7826789 (International Journal of Molecular Sciences, 2021)

Columns and labels:
Conditions in all cases: Compound Concentration (nM):1000
[1] = tested on: INSRR
[2] = tested on: INSR
[3] = tested on: IRAK1
[4] = tested on: IRAK3
[5] = tested on: IRAK4
[6] = tested on: ITK
[7] = tested on: JAK1(JH1domain-catalytic)
[8] = tested on: JAK1(JH2domain-pseudokinase)
[9] = tested on: JAK2(JH1domain-catalytic)
[10] = tested on: JAK3(JH1domain-catalytic)
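Note: KINOMEscan scanMAX binding as percent activity remaining versus control; lower means stronger binding.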

SMILES	Percent Control [1] [%]	Percent Control [2] [%]	Percent Control [3] [%]	Percent Control [4] [%]	Percent Control [5] [%]	Percent Control [6] [%]	Percent Control [7] [%]	Percent Control [8] [%]	Percent Control [9] [%]	Percent Control [10] [%]
COc1cccc(-n2ncc3c(N/N=C/c4ccncc4)ncnc32)c1 [GW784752X]	100	100	37	0	99	100	100	96	66	83
COc1ccccc1-c1cc(/C=C2\C(=O)Nc3ncc(Br)cc32)cc(Br)c1O [GW442130X]	100	87	74	100	85	100	100	100	82	55
CN1CCN(C(=O)c2ccc(NC(=O)Nc3ccc(N(C)c4ccnc(Nc5ccc(CS(C)(=O)=O)cc5)n4)cc3)cc2)CC1.Cl [GW830263A]	100	61	58	0.1	52	98	76	13	4.7	5.4
C/C(Nc1ccc(S(N)(=O)=O)cc1)=C1/C(=O)Nc2ccccc21 [GW335962X]	100	66	82	88	91	100	100	61	73	52
CC1=C(C(=O)Nc2ccc3[nH]ncc3c2)C(c2ccc(Cl)c(Cl)c2)CC(=O)N1 (stereo not shown) [GSK299115A]	100	100	88	56	100	74	41	86	13	9.3
O=C(Nc1n[nH]c2nc(-c3ccc(O)cc3)c(Br)cc12)C1CC1 [SB-725317]	100	100	56	100	89	100	60	63	24	6.9
Cc1cc(O)cc(C)c1/C=C/c1cncc(C(N)=O)c1 [GW435821X]	100	93	100	100	100	94	100	59	92	100
Cl.O=C(Nc1ccc(Oc2ccc3[nH]c(NC(=O)c4ccccc4)nc3c2)cc1)Nc1cc(C(F)(F)F)ccc1F [GW709042A]	100	85	89	100	86	100	99	96	100	77
COc1cc(/C=N/Nc2ncnc3[nH]ncc23)ccc1O [GW578748X]	100	94	31	100	61	100	100	0.6	47	47
COc1ccc(COc2ccc(Cc3cnc(N)nc3N)cc2OC)cc1 [GW632580X]	100	69	99	100	95	89	100	89	92	77
Cl.c1ccc(Cc2nc3ccc(Nc4ncnc5ccccc45)cc3[nH]2)cc1 [GR269666A]	100	100	100	100	100	100	100	88	100	100
CC1=C(C(=O)Nc2ccc3[nH]ncc3c2)C(c2ccc3ccccc3c2)CC(=O)N1 (stereo not shown) [GSK270822A]	100	100	72	67	100	75	82	90	9.6	3.4
COc1cc2ncnc(Nc3ccc4c(cnn4Cc4ccccc4)c3)c2cc1OC.Cl [GW282449A]	100	100	100	100	100	100	100	92	100	100
Cl.O=C(Nc1ccc(Oc2ccc3[nH]c(NC(=O)c4ccco4)nc3c2)cc1)Nc1cc(C(F)(F)F)ccc1F [GW683134A]	100	88	91	100	89	97	100	90	94	87
COc1cc2ncn(-c3cc(O[C@H](C)c4ccccc4Cl)c(C(N)=O)s3)c2cc1OC [GSK237701A]	100	100	64	70	98	82	100	70	46	100
CCc1ccc(Oc2nccc(-c3c(-c4ccc(F)cc4)ncn3C3CCNCC3)n2)cc1 [SB-242719]	100	77	95	95	88	100	95	100	90	100
COC(=O)Nc1nc2ccc(Oc3ccc(NC(=O)Nc4cc(C(F)(F)F)ccc4F)cc3)cc2s1.Cl [GW693917A]	100	68	97	100	90	74	71	80	57	61
NS(=O)(=O)c1ccc(N/N=C2\C(=O)Nc3ccc(Cl)cc32)cc1 [GW280670X]	100	100	100	100	100	100	100	80	100	100
COc1cc(C)c(N(C)C(=O)CN(C)C)cc1Nc1nc(Nc2cccc(F)c2C(N)=O)c2cc[nH]c2n1 [GSK2219385]	2.9	4.3	95	97	95	99	88	81	100	92
CCS(=O)(=O)c1ccc(OC)c(Nc2ncc(-c3cccc(F)c3)o2)c1 [GW621970X]	100	100	48	100	61	100	100	98	100	75

SMILES	Percent Control [1] [%]	Percent Control [2] [%]	Percent Control [3] [%]	Percent Control [4] [%]	Percent Control [5] [%]	Percent Control [6] [%]	Percent Control [7] [%]	Percent Control [8] [%]	Percent Control [9] [%]	Percent Control [10] [%]
NS(=O)(=O)c1ccc(N/N=C2\C(=O)Nc3ccc(-c4cnco4)cc32)cc1 [GW276655]	83	73	79	100	90	93	100	31	54	16
O=C1Nc2ccc(C(=O)c3ccco3)cc2C1=Cc1cc(Cl)c(O)c(Cl)c1 [GW406108X]	100	91	86	100	64	100	100	7.3	47	2.1
COc1ccc2cc(-c3c(-c4ccncc4)nc(-c4ccc(S(C)(=O)=O)cc4C)n3C)ccc2c1 [SB-633825]	89	100	68	75	81	60	100	75	72	63
Cl.O=S1CCN(Cc2ccc(-c3ccc4ncnc(Nc5ccc(OCc6ccccc6)c(F)c5)c4c3)o2)CC1 [GW576924A]	100	100	100	100	100	100	100	89	100	100
NS(=O)(=O)c1ccc(N/N=C2\C(=O)Nc3ccc(C(=O)NCc4ccncc4)cc32)cc1 [GW300657X]	89	100	71	91	96	99	88	50	64	37
NS(=O)(=O)c1ccc(Nc2ncc(-c3ccccc3)o2)cc1 [GW572399X]	100	100	99	100	100	90	100	87	100	71
C[C@@H](Oc1cc(-n2cnc3ccc(OC4CCN(C)CC4)cc32)sc1C(N)=O)c1ccccc1Cl [GSK579289A]	90	64	73	83	94	77	100	75	75	7.2
COc1ccc2[nH]c3c4[nH]c5ccc(OC)cc5c4c4c(c3c2c1)C(=O)NC4=O [GW296115X]	95	66	94	66	76	89	100	39	84	47
COc1ccc2c(-c3ccnc(Nc4cccc(OC(F)(F)F)c4)n3)cnn2n1 [GW810372X]	100	90	19	80	100	100	100	7.5	62	65
CN(C)c1cc2c(Nc3ccc4c(cnn4Cc4ccccc4)c3)ncnc2cn1 [GW282974X]	100	63	100	100	100	87	100	92	100	99
COc1cc(N2CCN(C(C)C)CC2)ccc1Nc1nc(Nc2ccc(F)cc2C(=O)NC[C@@H](O)CO)c2cc[nH]c2n1 [GSK1392956A]	1.4	1.1	90	86	89	100	94	89	100	88
Nc1ncnc2occ(-c3ccc(NC(=O)Nc4cc(C(F)(F)F)ccc4F)cc3)c12 [GW770249X]	100	90	95	100	100	100	79	80	62	100
COc1cc(C=NNc2ncnc3c2cnn3-c2ccccc2)ccc1O [GW513184X]	100	100	43	28	72	100	100	84	72	81
COc1cccc(-c2c[nH]c3c(N/N=C/c4ccncc4)ncnc23)c1 [GW814408X]	100	93	23	76	59	96	75	80	31	18
CCS(=O)(=O)c1ccc(OC)c(Nc2ncc(-c3cccc(OC)c3)o2)c1 [GW580509X]	100	95	90	100	100	100	100	97	94	62
CN(C)CCNC(=O)Nc1ccc(N(C)c2ccnc(Nc3ccc(CS(C)(=O)=O)cc3)n2)cc1.Cl [GW830900A]	99	75	59	31	80	83	100	33	30	40
NS(=O)(=O)c1ccc(N/N=C2\C(=O)Nc3ccc(C(=O)NCCc4c[nH]cn4)cc32)cc1 [GW300660X]	100	96	82	100	99	100	100	20	80	64
CC(C)COC(=O)c1ccc2c(c1)/C(=C/Nc1ccc(S(N)(=O)=O)cc1)C(=O)N2 [GW416981X]	100	100	50	100	100	100	100	56	63	14
Cl.O=C(O[C@H]1CN[C@H](C#Cc2cc3ncnc(Nc4ccc5c(cnn5Cc5ccccc5)c4)c3s2)C1)N1CCOCC1 [GSK200398A]	100	77	100	77	96	100	96	91	99	90
CCn1c(-c2nonc2N)nc2c(C#CC(C)(C)O)nc(OCCNC)cc21.Cl [GSK949675]	100	100	92	100	88	100	100	100	96	87
